Source: PubChem
A selection follows.
aSyn UTR act – Activators via SNCA 5'UTR binding, MLPCN. AID 1814. actives 7.1% (n = 300,000). alpha-synuclein 5'UTR reporter, activators screen. activity score, % (tested at 7.5 µM), hits read low; in the data active = activity score below about -60%
Large screens that a line does not name were inactive.

CC(C)NC(=O)c1cc(-c2ccc3c(c2)OCO3)on1	aSyn UTR act -110
CC(C)c1ccc2[nH]c(O)c(N=NC(=O)c3cccc(S(=O)(=O)Nc4ccc(Cl)cc4)c3)c2c1	none
Cc1ccccc1OCc1nc(-c2cccnc2)no1	aSyn UTR act -71
O=C(/C=C/c1ccccc1O)c1ccc(Cl)cc1	aSyn UTR act -188.9
CO/N=C/C(=N\Nc1ccc(OC)cc1)C(=O)c1ccc(OC)cc1	aSyn UTR act -71
O=C1c2ccccc2S(=O)(=O)c2cc(N3CCc4ccccc4C3)ccc21	aSyn UTR act -180
CC1c2cc3c(cc2CCN1C(=O)c1cccc(F)c1)OCCCO3 (stereo not given)	aSyn UTR act -69
COc1ccc(-n2ncc3c(NCCCN4CCOCC4)ncnc32)cc1	aSyn UTR act -120
S=C(N/N=C/c1ccc2ncccc2c1)Nc1cccnc1	none
COc1ccc(C(=O)n2c(-c3ccco3)nc3ccccc32)cc1	aSyn UTR act -100.5
Nc1ccccc1-c1nnc(-c2ccc(-c3ccccc3)cc2)o1	aSyn UTR act -192
CC(=O)c1ccccc1OC(=O)c1ccc(-c2ccccc2)cc1	aSyn UTR act -78
CC1CCCN(c2ccc(C(=O)NCC3CCCO3)cn2)C1 (stereo not given)	aSyn UTR act -88
O=C(Nc1cccc(F)c1)c1c(O)c2ccccc2[nH]c1=O	aSyn UTR act -140
Cc1cccc(NC(=O)CSc2nnc(-c3ccccc3C)o2)c1	aSyn UTR act -94
O=c1oc2cc(OCc3ccc(F)cc3F)ccc2cc1-c1ccccn1	aSyn UTR act -101
Cc1ccc(-c2csc(NC(=O)CSC3=NCCS3)n2)cc1	aSyn UTR act -99
CC(C)c1ccc(OCc2ccc(C(=O)O)o2)cc1	aSyn UTR act -94.0
Cc1ccsc1/C=N/Nc1cccc(C(=O)O)c1	none
COc1cccc(-c2nnc(-c3ccc(C(F)(F)F)cc3)o2)c1	aSyn UTR act -145
Cc1ccc(-c2nc(C)c(C(=O)O)s2)cc1	aSyn UTR act -208
Cn1c(C(=O)NC2CCCCC2)cc2sccc21	aSyn UTR act -147.4
CCC1=NN2C(=N)/C(=C\c3ccc(OCCOc4ccccc4)c(OC)c3)C(=O)N=C2S1	aSyn UTR act -125.0
COc1cc(/C=C2\SC(=S)N(Nc3ccccc3)C2=O)ccc1O	aSyn UTR act -145
C/C(=N\Nc1ccccc1C(=O)O)c1ccncc1	aSyn UTR act -132
CCOc1ccc2oc(C(=O)Nc3ccc4c(c3)OCO4)c(C)c2c1	aSyn UTR act -176.2
CC1CCCN(C(=O)Nc2ccc(Br)cc2Cl)C1 (stereo not given)	aSyn UTR act -91.1
CN(C)c1ccc(C(=S)NCc2ccco2)cc1	aSyn UTR act -69
COc1ccc(NC(=O)c2cnn(-c3ccccc3)c2C)cc1OC	aSyn UTR act -153
c1cncc(-c2nc3ccccc3s2)c1	aSyn UTR act -148
CCOc1ccc(NC(=O)c2ccccc2SC)cc1	aSyn UTR act -110.0
CC(=O)N1CCN(c2ccc(Nc3ncnc4c3oc3ccccc34)cc2)CC1	aSyn UTR act -81.4
CC1CN(C(=O)c2cccc(COc3ccc(Br)cc3)c2)CC(C)O1 (stereo not given)	aSyn UTR act -104.2
O=C(c1ccc(CS(=O)c2ccccc2Cl)o1)N1CCN(c2ccccc2)CC1 (stereo not given)	none
CCOC(=O)c1ccc(NC(=O)C2CCCN(c3cnccn3)C2)cc1 (stereo not given)	aSyn UTR act -88
COc1ccc(C(=O)Oc2ccc3oc(=O)sc3c2)cc1	aSyn UTR act -88.8
Cc1[nH]n(-c2ccccc2)c(=O)c1/C=C1/C=c2ccccc2=N1	aSyn UTR act -69
CCN(CC)S(=O)(=O)c1cc(C(=O)Nc2cc(C)[nH]n2)ccc1Cl	aSyn UTR act -161
Cc1ccc(NC(=S)NCCCN2CCOCC2)cc1	aSyn UTR act -63
CN(C)c1ccc(/C=N/NC(=O)c2ccco2)cc1	aSyn UTR act -78
Cc1ccc(-n2nc3ccc(NC(=O)c4ccco4)cc3n2)cc1	aSyn UTR act -83
CC(=O)Oc1ccc(C)cc1-n1nc2ccccc2n1	aSyn UTR act -212
Clc1ccc(CSc2nncn2-c2ccc3c(c2)OCCO3)cc1	none
COc1ccc2c(c1)CC/C(=C\C=C\c1ccccc1OC)C2=O	aSyn UTR act -134
COc1ccc(-c2coc3cc(OC)cc(O)c3c2=O)cc1	aSyn UTR act -129.8
Cc1cc(C(=O)CSc2ccccc2)cc(C)c1O	aSyn UTR act -160
CCOC(=O)c1c(C)[nH]c(C=Nc2ccc(OC)cc2)c1O	aSyn UTR act -96
COC(=O)c1c(-c2ccc(F)cc2)csc1NC(=O)C1CCCO1 (stereo not given)	aSyn UTR act -85
CCOC(=O)c1ccc(-c2c(-c3cc(OC)c(OC)c(OC)c3)noc2C)cc1F	none
Cc1cc(/C=N/NC(=O)c2cccs2)c(C)n1-c1cnccn1	aSyn UTR act -170
O=C(COC(=O)C1CC1)c1c[nH]c2ccccc12	aSyn UTR act -176.6
CC(=O)Nc1ccc(-c2csc(NCc3ccccc3)n2)cc1	aSyn UTR act -75.3
COc1ccc(-c2coc3cc(O)ccc3c2=O)cc1O	aSyn UTR act -90
O=C(NC1=NCCS1)c1ccc(Cl)cc1	aSyn UTR act -180
COc1ccc(-n2c(C)cc(C(=O)CCl)c2C)cc1	none
C/C(=N\NC(=S)Nc1cccc(C)c1)c1ccccc1	aSyn UTR act -100
COc1cc(C(=O)Nc2ccc(N(C)C)cc2)c([N+](=O)[O-])cc1OC	aSyn UTR act -75
COc1ccccc1-c1ccc(SCc2ccccc2F)nn1	aSyn UTR act -74.4
CCc1ccc(NC(=O)C2C3C=CC(C4CC34)C2C(=O)O)cc1 (stereo not given)	aSyn UTR act -74
Cc1nn(-c2ccccc2)c(Cl)c1/C=N/NC(=O)c1ccccc1F	aSyn UTR act -89.4
Cc1ccccc1C(=O)N1CCc2cc(-c3csc(NC(=O)CN4CCCC4)n3)ccc21	aSyn UTR act -99
COc1ccc(-c2coc3cc(O)cc(O)c3c2=O)cc1	aSyn UTR act -114.6
COc1ccc(NC(=S)N/N=C/c2ccc(F)cc2)cc1OC	aSyn UTR act -73
CC(=Nc1ccccc1O)c1sc2ccccc2c1O	aSyn UTR act -93.1
Cc1ccc(-c2noc(CNc3ccccc3)n2)cc1	aSyn UTR act -77.8
Cc1ccc(C(=O)OCc2nc3ccccc3s2)o1	aSyn UTR act -103.2
Cc1ccc(OCCCCCN2CCOCC2)c(Cl)c1	aSyn UTR act -74
CCc1c(C)sc(NC(=S)Nc2nc(C)cc(C)n2)c1C(=O)OC	aSyn UTR act -97.6
Cc1nc(Nc2ccc3c(c2)OCCO3)c2c(C)c(C)sc2n1	aSyn UTR act -72
CCn1c(C(=O)NC2CCC(C)CC2)cc2sccc21 (stereo not given)	aSyn UTR act -87.3
COc1ccc(-c2cc3ccc(O)cc3oc2=O)cc1	aSyn UTR act -64
Cc1[nH][nH]c(=O)c1C(c1c(C)[nH][nH]c1=O)c1cn(Cc2ccc(Cl)c(Cl)c2)c2ccccc12	none
Cc1cc(C)c(-c2csc(NC(=O)/C=C/c3cccs3)n2)c(C)c1	none
C=CCN1C(=O)C(=O)N(Cc2nc3ccccc3s2)C1=O	aSyn UTR act -118
CC(=O)Oc1ccc(-c2csc(Nc3cccc(C)n3)n2)cc1	aSyn UTR act -250
Cc1noc(C)c1COc1ccc(C(=O)Nc2ncccc2O)cc1	aSyn UTR act -67
C=C(C)CSc1nnc(-c2ccc(OC)cc2)n1N	aSyn UTR act -102.7
CCOc1ccc(N=C(C)C2=C(O)c3ccccc3C2=O)cc1	aSyn UTR act -123
N#C/C(=C(/O)c1cc2ccccc2o1)c1nc2ccccc2s1	aSyn UTR act -120
